25 molecules from PubChem BioAssay (NCI) can be followed below.

This is part of a sample that, as a whole, favours compounds with a hit. Of some 83,000 tested, about 20% had one in any assay.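 For each line, cells grew in 96-well plates with the test compound present at a single concentration for 48 hours.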 Values without a mark were called inactive. Activity calls are given as the source filed them. How the source made its calls: active means growth percent below 10; inactive means the rest.

The assay concerns HL-60(TB) leukemia. Briefly: NCI-60 one-dose screen, 48 h (100 = growth as untreated, 0 = no growth, -100 = all killed). The note with it: 10 µM unless noted.
With `COc1cc(/C=C/c2nc(Nc3ccc(S(=O)(=O)Nc4cc(C)on4)cc3)c3ccccc3n2)ccc1O`, the growth was 27.4%.

Take `CCC(C)(C)C(=O)O[C@H]1C[C@@H](C)C=C2C=C[C@H](C)[C@H](CC[C@@H]3C[C@@H](O)CC(=O)O3)[C@H]21`: the growth was 77.1%.

For `Cc1cccc(C[C@H](NC(=O)Nc2ccc(Cl)cc2F)C(=O)N[C@@H]2C(=O)N3C[C@H](O)C[C@H]3C(=O)N3CCCC[C@H]3C(=O)N[C@@H](C)C(=O)N3C[C@H](C)C[C@H]3C(=O)O[C@H]2C)c1`, the growth is 6.77% (active).

Take `O=C(O)CS(=O)c1ccc(Cl)cc1` (stereo not given): the growth was 86.2%.

As for `O=C(Nc1cc(Br)ccn1)c1cc2cc(Nc3nc(-c4ccccc4)nc4ccccc34)ccc2oc1=O`, the growth is 87.3%.

Turning to `COc1ccc(-c2cnnc3c(-c4cccc(C(F)(F)F)c4)cnn23)cc1`, the growth was 60.2%.

As to `Cc1csc(Nc2nc(-c3cccc(Cl)c3)nc(C(Cl)(Cl)Cl)n2)n1`, the growth was -10.2% (active).

As for `COc1cccc(-c2nn(-c3ccccc3)cc2-c2ccnc(NCCCNS(=O)(=O)c3cccc(F)c3)c2)c1`, the growth was 9.51% (active).

Consider `CCNC(=O)C1CCCN1C(=O)C(CCCN=C(N)N)NC(=O)C(CC(C)C)NC(=O)C(CC(C)C)NC(=O)C(Cc1ccc(O)cc1)NC(=O)C(CO)NC(=O)C(Cc1c[nH]c2ccccc12)NC(=O)C(Cc1cnc[nH]1)NC(=O)C1CCC(=O)N1` (stereo not given), for which the growth was 113%.

For the molecule `N#CC(Cc1cccc2ccccc12)c1cc2ccccc2[nH]1` (stereo not given), the growth is 96.4%.

On to `CNc1nc2ncn(C)c2c(=O)[nH]1`, for which the growth is 91.5%.

Take `COc1cccc(C2C3=C(COC3=O)N(CCO)c3cc4c(cc32)CCC4)c1` (stereo not given): the growth is -0.364% (active).

`O=C(O)/C=C/c1ccc2c(c1)CCC2`: the growth was 110%.

For `CCOC(=O)c1c(N)sc2cc(O)ccc12`, the growth is 94.1%.

In the case of `CCOC(=O)c1cn2ncnc(Oc3ccc(NC(=O)NCCN(CC)CC)c(Cl)c3)c2c1C`, the growth was 100%.

Turning to `N=c1ccccn1CCO`, the growth is 120%.

As to `c1ccc([P+](CCC[P+](c2ccccc2)(c2ccccc2)c2ccccc2)(c2ccccc2)c2ccccc2)cc1`, the growth was 30.5%.

In the case of `Cc1nc2ccccc2n1CC1C(=O)NC(=O)NC1=O`, the growth was 102%.

For `COc1ccccc1/C=C1\COc2ccc(-c3ccccc3)cc2C1=O`, the growth is -47.8% (active).

With `CNc1cccc2c1C(=O)c1cccc(N)c1C2=O`, the growth was 34.4%.

As to `COc1ccc2c(c1)c(-c1noc(C(=O)c3cn(C)c4ncc(Br)cc34)n1)cn2C`, the growth is 98.2%.

On to `CC1(C)N=C(N)N=C(N)N1c1cccc(OCCOc2cccc([N+](=O)[O-])c2)c1`, for which the growth was 17.6%.

On to `COc1ccc(C2c3ccc4ccccc4c3Oc3nc(C)[nH]c(=O)c32)cc1` (stereo not given), for which the growth is 99.3%.

Regarding `COc1c(C(NC(=O)c2ccccc2)c2sccc2C)cc(Cl)c2cccnc12` (stereo not given), the growth is 96.1%.

With `Fc1ccc(Nc2ccc3c(OCCCN4CCOCC4)cccc3n2)cc1F`, the growth is 85.3%.
